Data: PubChem BioAssay (Tox21)
Results filed as inconclusive are left out. Active and inactive are the calls of the source. Unless noted, calls follow the shape of the dose curve; as a rule, active = well fitted curve in the direction sought with a large enough effect in the repeat runs; inconclusive = weak or mixed curves; inactive = no such curve, though single readings can be large; an effect the other way counts as inactive or inconclusive.

Experiments:
[1] = qHTS assay to identify small molecule agonists of the peroxisome proliferator-activated receptor delta (PPARd) signaling pathway - cell viability counter screen (AID 743211); also: nearly all actives have a fitted effect of over 55% in size
In short: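 Tox21 library compounds, delivered in DMSO, were incubated 17 h with PPARd-bla HEK293H cells; cytotoxicity was taken from CellTiter-Glo luminescence read 30 min after reagent addition.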

[2] = target: Peroxisome proliferator-activated receptor delta (Homo sapiens) (UniProt Q03181); test: qHTS assay to identify small molecule agonists of the peroxisome proliferator-activated receptor delta (PPARd) signaling pathway (AID 743212; calls by dose curve)
In short: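 A PPARd-bla HEK293H line with beta-lactamase under an Upstream Activator Sequence is treated with compounds at 37 C. Substrate loading for 2 h at room temperature precedes the fluorescence measurement.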

[3] = qHTS assay to identify small molecule antagonists of the peroxisome proliferator-activated receptor delta (PPARd) signaling pathway - cell viability counter screen (AID 743213); also: nearly all actives have a fitted effect of over 50% in size
In short: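 PPARd-bla HEK293H cells were treated with compounds plus agonist L165041 (300 nM final) for 17 h at 37 C. Viability was then read in the same wells by CellTiter-Glo luminescence after 30 min at room temperature.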

[4] = target: Bile acid receptor (Homo sapiens) (UniProt Q96RI1); test: qHTS assay to identify small molecule antagonists of the farnesoid-X-receptor (FXR) signaling pathway (AID 743217; active = well fitted inhibition curve with a large enough effect in the signal ratio in the repeat runs, not every such curve was filed as active; the % refers to the signal ratio)
In short: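 GeneBLAzer FXR-UAS-bla HEK 293T, CDCA-stimulated (50 uM final). Compound treatment 16 h, 37 °C. Detection: beta-lactamase cleavage of B/G FRET substrate, fluorescence.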

[5] = qHTS assay to identify small molecule agonists of the farnesoid-X-receptor (FXR) signaling pathway - cell viability counter screen (AID 743218); also: nearly all actives have a fitted effect of over 45% in size
In short: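 Parallel cytotoxicity test: compound-treated (16 h, 37 C) HEK 293T FXR-bla reporter cells were lysed with CellTiter-Glo and luminescence recorded.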

[6] = target: Bile acid receptor (Homo sapiens) (UniProt Q96RI1); test: qHTS assay to identify small molecule agonists of the farnesoid-X-receptor (FXR) signaling pathway (AID 743220; active = well fitted activation curve with a large enough effect in the signal ratio in the repeat runs, not every such curve was filed as active; the % refers to the signal ratio)
In short: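 Beta-lactamase reporter under UAS control in GeneBLAzer FXR HEK 293T cells (5000/well) measured with LiveBLAzer FRET substrate after 2 h at room temperature. Compound exposure lasted 16 h at 37C.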

[7] = qHTS assay to identify small molecule antagonists of the farnesoid-X-receptor (FXR) signaling pathway - cell viability counter screen (AID 743221; active = well fitted cell-killing curve with a large enough effect in the repeat runs, not every such curve was filed as active; also: nearly all actives have a fitted effect of over 50% in size)
In short: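 Cytotoxicity is taken from ATP luminescence (CellTiter-Glo, 30 min, room temperature) in FXR-bla HEK 293T cells previously incubated 16 h at 37 C with compound and chenodeoxycholic acid at 50 uM final.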

[8] = target: Vitamin D3 receptor (Homo sapiens) (UniProt P11473); test: qHTS assay to identify small molecule agonists of the vitamin D receptor (VDR) signaling pathway (AID 743222; calls by dose curve)
In short: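 In VDR-bla cells, compound-induced beta-lactamase expression is quantified by FRET substrate fluorescence. Treatment lasts 16 h at 37C; substrate develops 2 h at room temperature.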

[9] = target: Vitamin D3 receptor (Homo sapiens) (UniProt P11473); test: qHTS assay to identify small molecule antagonists of the vitamin D receptor (VDR) signaling pathway (AID 743223; active = well fitted inhibition curve with a large enough effect in the signal ratio in the repeat runs, not every such curve was filed as active; the % refers to the signal ratio)
In short: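 Quantitative HTS in VDR-bla reporter cells stimulated with 1alpha,25-dihydroxyvitamin D3, 3 nM final. Compound exposure 16 h, 37C, 5% CO2. Read-out: beta-lactamase FRET substrate fluorescence, 2 h RT.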

[10] = qHTS assay to identify small molecule antagonists of the vitamin D receptor (VDR) signaling pathway - cell viability counter screen (AID 743225); also: nearly all actives have a fitted effect of over 50% in size
In short: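 Same-well multiplex: following 16 h treatment of HEK 293T cells carrying a UAS-driven beta-lactamase reporter with compound and agonist (3 nM final), and a 2 h FRET substrate step, CellTiter-Glo was added and luminescence read after 30 min.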

[11] = qHTS assay to identify small molecule agonists of the NFkB signaling pathway (AID 1159509; active = well fitted curve in the direction sought with a large enough effect in the signal ratio in the repeat runs, not every such curve was filed as active; the % refers to the signal ratio; also: series mostly up to about 61 µM)
In short: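 NFkB-bla ME-180 cells carry a beta-lactamase reporter under an NF-kB response element. They were plated overnight, then exposed to compounds for 5 h at 37 C. Read-out is LiveBLAzer FRET after 1.5 hr at room temperature (405 nm excitation; 460/530 nm emission).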

[12] = qHTS assay to identify small molecule agonists of the NFkB signaling pathway - cell viability counter screen (AID 1159515; calls by dose curve; also: series mostly up to about 61 µM; nearly all actives have a fitted effect of over 55% in size)
In short: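 Using the same wells as the NFkB reporter read, ME-180 NFkB-bla cells given compounds for 5 hr were assessed for viability via CellTiter-Glo, with luminescence taken after a 30 min room-temperature incubation.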

[13] = qHTS assay to identify small molecule agonists of the endoplasmic reticulum stress response signaling pathway (AID 1159516; active = well fitted activation curve with a large enough effect in the signal ratio in the repeat runs, not every such curve was filed as active; the % refers to the signal ratio)
In short: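 An ESRE-bla HeLa cell assay: compounds were pin-transferred from DMSO onto overnight-plated cells and left 5 hr at 37 C. Substrate was then loaded for 2 hr at room temperature before reading fluorescence at 460 nm and 530 nm.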

[14] = qHTS assay to identify small molecule agonists of the endoplasmic reticulum stress response signaling pathway - cell viability counter screen (AID 1159517; calls by dose curve;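 also: HeLa cells carrying an ER stress response element beta-lactamase reporter; series mostly up to about 61 µM; nearly all actives have a fitted effect of over 50% in size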)
In short: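 CellTiter-Glo was added to wells already read for beta-lactamase FRET, and luminescence was recorded 30 min later. Cells: ESRE-bla HeLa, 1,500 per well, compound exposure 5 hr at 37 C.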

[15] = qHTS assay to identify small molecule antagonists of the retinoid-related orphan receptor gamma (ROR-gamma) signaling pathway - cell viability counter screen (AID 1159520); also: nearly all actives have a fitted effect of over 50% in size
In short: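 Tet-on ROR gamma CHO cells (1,000/well) were plated 4 hr, given compounds in DMSO for 2 hr at 37 C, then induced with 1 uM final doxycycline for 16 hr. Viability was read as ATP by CellTiter-Glo luminescence after 30 min.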

[16] = target: Nuclear receptor ROR-gamma (Homo sapiens) (UniProt P51449); test: qHTS assay to identify small molecule antagonists of the retinoid-related orphan receptor gamma (ROR-gamma) signaling pathway (AID 1159521)
In short: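 Inducible-expression reporter assay: doxycycline (1 uM final) switched on RORγ in CHO cells bearing a ROR response element-luciferase construct, with test compounds present from 2 h beforehand. Decreased luminescence after 16 h defined antagonist activity.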

[17] = qHTS assay to identify small molecule agonists of the AP-1 signaling pathway - cell viability counter screen (AID 1159525; calls by dose curve; also: nearly all actives have a fitted effect of over 55% in size)
In short: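 ME-180 AP-1-bla, 2500 cells/well, Opti-MEM + 0.5% dialyzed FBS; overnight 37 °C; cpd 15-pt titration, 5 h 37 °C; CellTiter-Glo 30 min RT; luminescence read; normalised to TOAB and DMSO controls.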

[18] = qHTS assay to identify small molecule agonists of the AP-1 signaling pathway (AID 1159526; calls by dose curve)
[19] = target: Peroxisome proliferator-activated receptor delta (Homo sapiens) (UniProt Q03181); test: qHTS assay to identify small molecule antagonists of the peroxisome proliferator-activated receptor delta (PPARd) signaling pathway (AID 743215; active = well fitted inhibition curve with a large enough effect in the signal ratio in the repeat runs, not every such curve was filed as active; the % refers to the signal ratio;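 also: cells stimulated with agonist L165041 at 300 nM final during compound exposure; series mostly up to about 62 µM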)
In short: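 HEK293H UAS-bla, PPARd; agonist L165041 300 nM final with cpd in DMSO; 37 C 17 h; FRET substrate, RT 2 h; fluorescence intensity.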

[20] = qHTS assay to identify small molecule agonists of the vitamin D receptor (VDR) signaling pathway - cell viability counter screen (AID 743224)
In short: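 Plated VDR-bla cells (4 h, 37C) received compound, incubated 16 h, then LiveBLAzer substrate 2 h RT; CellTiter-Glo added afterwards, luminescence read at 30 min.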

Measured: Potency

Sequence of Peroxisome proliferator-activated receptor delta (Homo sapiens) (Q03181 whole entry, looked up): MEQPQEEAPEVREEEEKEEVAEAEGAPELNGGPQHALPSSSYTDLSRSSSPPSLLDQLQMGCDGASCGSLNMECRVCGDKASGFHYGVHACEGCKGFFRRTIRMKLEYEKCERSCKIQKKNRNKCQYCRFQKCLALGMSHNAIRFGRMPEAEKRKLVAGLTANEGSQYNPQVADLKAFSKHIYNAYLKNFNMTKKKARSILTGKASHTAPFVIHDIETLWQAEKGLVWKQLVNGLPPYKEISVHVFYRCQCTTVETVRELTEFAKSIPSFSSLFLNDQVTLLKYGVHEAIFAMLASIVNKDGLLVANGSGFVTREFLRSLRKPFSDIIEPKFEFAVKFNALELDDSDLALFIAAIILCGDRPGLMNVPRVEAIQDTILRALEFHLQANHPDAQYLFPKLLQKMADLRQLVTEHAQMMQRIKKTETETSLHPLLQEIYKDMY
Sequence of Bile acid receptor (Homo sapiens) (Q96RI1 whole entry, looked up): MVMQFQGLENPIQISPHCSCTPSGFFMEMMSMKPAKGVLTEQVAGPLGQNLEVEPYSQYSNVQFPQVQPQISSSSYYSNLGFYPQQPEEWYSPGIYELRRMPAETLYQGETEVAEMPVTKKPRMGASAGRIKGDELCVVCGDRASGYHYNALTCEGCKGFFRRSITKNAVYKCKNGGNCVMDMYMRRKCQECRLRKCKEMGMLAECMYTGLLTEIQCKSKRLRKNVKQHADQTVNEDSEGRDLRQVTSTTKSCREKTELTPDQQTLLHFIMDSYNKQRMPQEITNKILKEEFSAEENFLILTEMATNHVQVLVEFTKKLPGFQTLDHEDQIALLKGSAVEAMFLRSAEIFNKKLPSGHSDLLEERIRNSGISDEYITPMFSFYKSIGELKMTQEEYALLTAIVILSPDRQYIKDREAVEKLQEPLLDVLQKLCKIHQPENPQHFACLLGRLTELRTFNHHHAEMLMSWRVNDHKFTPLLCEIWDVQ
Sequence of Vitamin D3 receptor (Homo sapiens) (P11473 whole entry, looked up): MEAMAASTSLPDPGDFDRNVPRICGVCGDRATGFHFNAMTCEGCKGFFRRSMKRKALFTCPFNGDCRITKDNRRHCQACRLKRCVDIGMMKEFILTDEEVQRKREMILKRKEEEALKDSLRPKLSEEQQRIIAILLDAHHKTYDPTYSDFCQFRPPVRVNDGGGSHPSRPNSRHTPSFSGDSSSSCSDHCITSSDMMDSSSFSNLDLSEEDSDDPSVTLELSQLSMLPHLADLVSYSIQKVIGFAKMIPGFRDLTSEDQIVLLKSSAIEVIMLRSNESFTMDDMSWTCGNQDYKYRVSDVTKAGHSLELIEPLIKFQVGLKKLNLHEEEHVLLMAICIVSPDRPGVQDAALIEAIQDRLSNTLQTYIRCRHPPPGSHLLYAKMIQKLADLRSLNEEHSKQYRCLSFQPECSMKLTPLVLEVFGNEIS

Cc1ccccc1N=O
not listed: [19] | [20]
inactive: all other assays above

ClCCCl
not listed: [4] | [5] | [6]
inactive: all other assays above

COCCOCCOCCOCCOCCO
not listed: [4] | [6] | [9]
inactive: all other assays above

Oc1ccccc1-c1nnco1
not listed: [4] | [6] | [19]
inactive: all other assays above

CC(=O)CCCCn1c(=O)c2c(ncn2C)n(C)c1=O
not listed: [4] | [6] | [8] | [9]
inactive: all other assays above

CCNC(=O)C1CC(C)CCC1C(C)C (stereo not drawn)
not listed: [4] | [6] | [9]
inactive: all other assays above

CC(C)CC(=O)O
not listed: [4] | [6] | [9] | [20]
inactive: all other assays above

COc1cc2c(cc1OC)[C@@H]1CC(=O)[C@@H](CC(C)C)CN1CC2
not listed: [4] | [5] | [6]
inactive: all other assays above

O=C(OCC(COC(=O)c1cccnc1)(COC(=O)c1cccnc1)COC(=O)c1cccnc1)c1cccnc1
not listed: [4] | [6] | [8]
inactive: all other assays above

CC(C(=O)O)c1ccc2c(c1)CC(=O)c1ccccc1S2 (stereo not drawn)
not listed: [2] | [4] | [6] | [8] | [9]
inactive: all other assays above

C[C@H](N)[C@H](O)c1cccc(O)c1
not listed: [8] | [16]
inactive: all other assays above

CCCCCCCCCCCCCC
not listed: [2] | [4] | [6] | [19]
inactive: all other assays above

C=C(C)C1CCC(C)(O)CC1 (stereo not drawn)
not listed: [2] | [4] | [6] | [7]
inactive: all other assays above

CCCCCCCCCCl
not listed: [2] | [7] | [9] | [19]
inactive: all other assays above

Cc1cccc(C)c1OCC(C)N (stereo not drawn)
not listed: [2] | [5] | [6] | [8] | [9] | [19] | [20]
inactive: all other assays above

On1nnc2ccccc21
not listed: [2] | [3] | [4] | [5] | [6] | [7] | [19] | [20]
inactive: all other assays above

CC(CO)c1ccccc1 (stereo not drawn)
not listed: [2] | [4] | [6] | [8] | [9] | [19]
inactive: all other assays above

COCCOC(=O)C1=C(C)NC(C)=C(C(=O)OC(C)C)C1c1cccc([N+](=O)[O-])c1 (stereo not drawn)
not listed: [3] | [4] | [6] | [8] | [9] | [20]
inactive: all other assays above

O=C(NCC(O)CO)c1c(I)c(C(=O)NCC(O)CO)c(I)c(N(CCO)C(=O)CO)c1I (stereo not drawn)
not listed: [2] | [5] | [9] | [19]
inactive: all other assays above

CC(C)CC(C)CC(C)CC(C)COC(=O)c1ccccc1C(=O)OCC(C)CC(C)CC(C)CC(C)C (stereo not drawn)
not listed: [2] | [9]
inactive: all other assays above

FC(F)(F)c1ccccc1-n1ccnc1
not listed: [2] | [4] | [5] | [6] | [20]
inactive: all other assays above

CC(CC=O)CCCC(C)(C)O (stereo not drawn)
not listed: [3] | [4] | [6] | [9] | [20]
inactive: all other assays above

CC(C)c1ccc2cc(C(C)C)ccc2c1
not listed: [2] | [4] | [6] | [19]
inactive: all other assays above

Nc1cccc(O)c1
not listed: [2] | [4] | [8] | [10] | [20]
inactive: all other assays above

O=C(CCNNC(=O)c1ccncc1)NCc1ccccc1
not listed: [2] | [19]
inactive: all other assays above

CC(=O)NCc1c(I)c(NC(C)=O)c(I)c(C(=O)O)c1I
not listed: [2] | [3] | [4] | [6] | [7] | [9] | [19]
inactive: all other assays above

C=C(C)C(=O)OCCN(CC)CC
not listed: [3] | [4] | [6] | [7] | [9]
inactive: all other assays above

CC(=O)N[C@@H](CCC(=O)O)C(=O)O
not listed: [2] | [4] | [6] | [8] | [9] | [19]
inactive: all other assays above

O=C(OCc1ccccc1)C(=O)OCc1ccccc1
not listed: [1] | [4] | [6]
inactive: all other assays above

COC(=O)CCc1ccc(OCC(O)CNC(C)C)cc1 (stereo not drawn)
not listed: [2] | [4] | [6] | [19]
inactive: all other assays above

CCCCCCCCC1CCC(=O)O1 (stereo not drawn)
not listed: [9] | [16] | [20]
inactive: all other assays above

COc1ccc2c(c1OC)C(=O)O[C@@H]2[C@H]1c2c(cc3c(c2OC)OCO3)CCN1C
not listed: [3] | [4] | [6] | [9] | [19]
inactive: all other assays above

C=C1CC/C=C(\C)CC[C@@H]2[C@@H]1CC2(C)C
not listed: [2] | [5] | [19]
inactive: all other assays above
